According to the supplement of paper PMC6411743:
± gives the standard deviation of the averaged measurements. About 6,500 targets were measured; listed, in parts, are those with the largest changes and a random draw of the rest.

Compound: Nc1ncnc2c1ncn2[C@@H]1O[C@H](COP(=O)(O)OP(=O)(O)OP(=O)(O)O)[C@@H](O)[C@H]1O [adenosine triphosphate]
Experiment: NP40-soluble protein abundance relative to vehicle (solubility fold change) (ratio); higher = more soluble protein in presence of ATP
Procedure, shortened: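 Eight concentrations, 0.1 to 10 mM, were tested on Jurkat crude lysate for 10 min at room temperature and then 3 min at 37 °C, in three independent experiments. The lysate was solubilised with 0.8% NP40 and benzonase, ultracentrifuged, and the supernatant TMT-labelled for LC-MS/MS. Each value is the fold change against the detergent-processed vehicle in its own replicate, from vsn-normalised intensities.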

Sequence of UniProt Q8NAF0 (Q8NAF0 whole entry): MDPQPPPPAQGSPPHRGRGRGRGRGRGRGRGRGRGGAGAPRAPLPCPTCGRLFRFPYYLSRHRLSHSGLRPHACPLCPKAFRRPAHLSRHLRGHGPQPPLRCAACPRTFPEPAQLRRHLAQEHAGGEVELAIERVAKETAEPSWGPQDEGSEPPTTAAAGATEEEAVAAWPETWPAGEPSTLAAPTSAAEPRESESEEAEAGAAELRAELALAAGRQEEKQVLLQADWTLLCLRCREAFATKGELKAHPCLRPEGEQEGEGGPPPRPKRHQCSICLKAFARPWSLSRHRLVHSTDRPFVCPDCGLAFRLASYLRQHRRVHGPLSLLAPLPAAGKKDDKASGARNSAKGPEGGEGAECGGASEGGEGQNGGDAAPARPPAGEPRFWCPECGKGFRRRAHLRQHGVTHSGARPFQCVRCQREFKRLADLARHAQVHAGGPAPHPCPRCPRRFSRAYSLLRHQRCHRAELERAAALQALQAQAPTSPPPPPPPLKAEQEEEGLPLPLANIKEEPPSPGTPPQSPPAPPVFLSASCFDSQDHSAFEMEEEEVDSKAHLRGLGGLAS
Sequence of UniProt Q86X95 (Q86X95 whole entry): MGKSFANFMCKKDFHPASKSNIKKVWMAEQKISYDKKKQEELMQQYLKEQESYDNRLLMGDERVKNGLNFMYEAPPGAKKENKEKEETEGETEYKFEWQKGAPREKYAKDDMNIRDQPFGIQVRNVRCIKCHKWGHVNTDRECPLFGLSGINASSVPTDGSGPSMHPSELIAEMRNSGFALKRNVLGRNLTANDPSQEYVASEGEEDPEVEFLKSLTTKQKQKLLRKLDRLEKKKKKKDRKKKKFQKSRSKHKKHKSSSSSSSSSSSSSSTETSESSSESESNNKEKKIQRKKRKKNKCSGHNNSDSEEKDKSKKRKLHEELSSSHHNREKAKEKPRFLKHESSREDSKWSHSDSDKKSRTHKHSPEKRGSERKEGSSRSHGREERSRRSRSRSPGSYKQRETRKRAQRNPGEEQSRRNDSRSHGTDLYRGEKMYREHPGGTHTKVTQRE
Sequence of UniProt Q8NCA5 (Q8NCA5 whole entry): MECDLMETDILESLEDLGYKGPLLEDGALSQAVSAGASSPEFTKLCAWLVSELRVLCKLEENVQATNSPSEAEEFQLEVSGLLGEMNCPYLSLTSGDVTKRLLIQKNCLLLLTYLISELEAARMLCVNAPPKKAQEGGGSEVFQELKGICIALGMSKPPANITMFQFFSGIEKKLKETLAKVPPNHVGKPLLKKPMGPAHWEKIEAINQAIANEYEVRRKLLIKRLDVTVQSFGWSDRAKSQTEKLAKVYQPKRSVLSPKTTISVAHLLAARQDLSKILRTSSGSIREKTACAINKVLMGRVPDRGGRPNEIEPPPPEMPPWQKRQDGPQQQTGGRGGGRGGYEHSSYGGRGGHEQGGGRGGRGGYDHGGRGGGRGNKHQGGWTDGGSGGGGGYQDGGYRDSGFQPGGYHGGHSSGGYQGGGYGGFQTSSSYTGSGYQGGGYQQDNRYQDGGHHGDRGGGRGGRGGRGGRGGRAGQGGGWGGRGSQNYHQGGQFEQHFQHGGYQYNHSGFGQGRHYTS
Sequence of UniProt Q14498 (Q14498 whole entry): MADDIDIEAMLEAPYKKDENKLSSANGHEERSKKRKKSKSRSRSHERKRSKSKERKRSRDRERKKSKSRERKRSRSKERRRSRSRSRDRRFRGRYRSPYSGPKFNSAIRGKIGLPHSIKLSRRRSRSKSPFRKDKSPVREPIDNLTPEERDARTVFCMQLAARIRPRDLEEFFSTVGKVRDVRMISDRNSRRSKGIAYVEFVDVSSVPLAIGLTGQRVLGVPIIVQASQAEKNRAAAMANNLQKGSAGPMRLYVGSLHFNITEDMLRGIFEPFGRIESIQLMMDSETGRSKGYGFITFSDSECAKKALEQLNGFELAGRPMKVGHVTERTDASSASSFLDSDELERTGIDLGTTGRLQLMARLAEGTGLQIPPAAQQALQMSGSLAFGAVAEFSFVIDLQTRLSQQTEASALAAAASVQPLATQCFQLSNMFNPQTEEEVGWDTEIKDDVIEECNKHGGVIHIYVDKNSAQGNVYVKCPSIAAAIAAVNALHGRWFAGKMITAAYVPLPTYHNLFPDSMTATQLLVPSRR
Sequence of UniProt Q16181 (Q16181 whole entry): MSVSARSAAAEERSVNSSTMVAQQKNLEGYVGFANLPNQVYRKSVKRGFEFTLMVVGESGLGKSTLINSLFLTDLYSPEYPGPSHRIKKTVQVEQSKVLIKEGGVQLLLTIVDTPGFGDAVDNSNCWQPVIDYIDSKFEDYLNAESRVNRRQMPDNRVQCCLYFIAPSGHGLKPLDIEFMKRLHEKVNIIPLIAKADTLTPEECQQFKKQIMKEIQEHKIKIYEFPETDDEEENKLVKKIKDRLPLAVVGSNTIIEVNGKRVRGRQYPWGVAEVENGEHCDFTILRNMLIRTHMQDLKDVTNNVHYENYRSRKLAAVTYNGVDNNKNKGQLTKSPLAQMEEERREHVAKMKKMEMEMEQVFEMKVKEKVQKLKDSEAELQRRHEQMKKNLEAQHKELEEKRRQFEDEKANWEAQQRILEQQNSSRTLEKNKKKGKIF
Sequence of UniProt Q8N6N3 (Q8N6N3 whole entry): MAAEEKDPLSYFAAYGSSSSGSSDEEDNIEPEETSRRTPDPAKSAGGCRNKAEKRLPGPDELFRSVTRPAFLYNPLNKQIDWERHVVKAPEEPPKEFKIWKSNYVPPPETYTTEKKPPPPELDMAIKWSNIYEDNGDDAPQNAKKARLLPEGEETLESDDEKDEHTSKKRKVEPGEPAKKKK
Sequence of UniProt Q2NKX8 (Q2NKX8 whole entry): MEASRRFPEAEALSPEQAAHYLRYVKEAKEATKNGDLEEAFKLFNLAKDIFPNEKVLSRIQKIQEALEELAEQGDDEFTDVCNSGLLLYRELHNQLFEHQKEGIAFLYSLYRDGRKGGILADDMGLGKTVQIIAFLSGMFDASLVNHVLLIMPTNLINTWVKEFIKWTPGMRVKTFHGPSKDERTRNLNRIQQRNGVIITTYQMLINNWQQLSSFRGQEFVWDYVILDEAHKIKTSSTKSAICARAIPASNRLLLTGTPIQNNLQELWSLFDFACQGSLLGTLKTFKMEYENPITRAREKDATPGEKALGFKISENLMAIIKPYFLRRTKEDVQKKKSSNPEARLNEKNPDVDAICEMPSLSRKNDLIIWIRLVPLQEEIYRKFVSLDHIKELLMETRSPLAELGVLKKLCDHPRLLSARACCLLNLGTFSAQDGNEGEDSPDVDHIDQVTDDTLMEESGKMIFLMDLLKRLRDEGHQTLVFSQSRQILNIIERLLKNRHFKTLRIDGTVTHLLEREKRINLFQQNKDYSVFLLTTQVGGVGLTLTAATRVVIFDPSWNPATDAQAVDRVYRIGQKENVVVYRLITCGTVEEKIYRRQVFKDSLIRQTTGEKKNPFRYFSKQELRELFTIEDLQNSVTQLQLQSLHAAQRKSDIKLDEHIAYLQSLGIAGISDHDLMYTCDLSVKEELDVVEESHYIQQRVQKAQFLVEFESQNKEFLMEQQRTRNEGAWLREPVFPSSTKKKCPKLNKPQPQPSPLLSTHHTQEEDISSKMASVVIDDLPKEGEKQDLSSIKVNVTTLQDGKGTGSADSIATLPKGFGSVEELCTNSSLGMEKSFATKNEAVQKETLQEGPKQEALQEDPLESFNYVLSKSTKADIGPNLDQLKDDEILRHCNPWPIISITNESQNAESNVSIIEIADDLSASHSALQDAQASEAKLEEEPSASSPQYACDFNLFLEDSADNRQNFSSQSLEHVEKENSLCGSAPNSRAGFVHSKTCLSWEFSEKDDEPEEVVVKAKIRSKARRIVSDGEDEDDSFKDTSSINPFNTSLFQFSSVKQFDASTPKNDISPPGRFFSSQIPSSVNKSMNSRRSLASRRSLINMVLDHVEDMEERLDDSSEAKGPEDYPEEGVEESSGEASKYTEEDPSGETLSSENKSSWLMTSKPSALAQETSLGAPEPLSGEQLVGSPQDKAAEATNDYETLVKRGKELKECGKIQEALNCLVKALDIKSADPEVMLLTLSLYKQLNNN
Sequence of UniProt Q8NEJ9 (Q8NEJ9 whole entry): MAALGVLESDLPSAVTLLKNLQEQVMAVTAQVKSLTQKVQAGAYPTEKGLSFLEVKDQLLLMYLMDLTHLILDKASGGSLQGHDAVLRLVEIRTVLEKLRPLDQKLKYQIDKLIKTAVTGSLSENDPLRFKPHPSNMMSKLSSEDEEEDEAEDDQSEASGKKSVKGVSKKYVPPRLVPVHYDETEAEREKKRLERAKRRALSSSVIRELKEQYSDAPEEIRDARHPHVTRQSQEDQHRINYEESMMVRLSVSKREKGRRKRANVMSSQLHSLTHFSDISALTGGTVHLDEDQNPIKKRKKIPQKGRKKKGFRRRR
Sequence of UniProt Q8TCD5 (Q8TCD5 whole entry, one chain of several): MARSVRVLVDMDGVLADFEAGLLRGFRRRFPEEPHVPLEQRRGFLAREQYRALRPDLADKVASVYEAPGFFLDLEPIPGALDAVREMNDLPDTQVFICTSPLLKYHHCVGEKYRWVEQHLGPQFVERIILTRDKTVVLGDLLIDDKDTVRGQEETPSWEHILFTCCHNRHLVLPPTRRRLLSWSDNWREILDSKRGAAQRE
Sequence of UniProt Q13825 (Q13825 whole entry): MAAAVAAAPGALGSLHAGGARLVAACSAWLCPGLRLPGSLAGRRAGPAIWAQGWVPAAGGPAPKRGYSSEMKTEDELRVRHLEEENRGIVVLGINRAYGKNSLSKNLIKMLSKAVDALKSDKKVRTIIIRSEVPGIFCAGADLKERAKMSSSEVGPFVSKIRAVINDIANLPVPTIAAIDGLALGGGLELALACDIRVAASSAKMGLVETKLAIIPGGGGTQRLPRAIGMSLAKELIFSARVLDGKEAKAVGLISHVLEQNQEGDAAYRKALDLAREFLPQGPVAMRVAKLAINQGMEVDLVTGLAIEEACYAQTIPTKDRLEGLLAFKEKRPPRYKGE
Sequence of UniProt Q15819 (Q15819 whole entry): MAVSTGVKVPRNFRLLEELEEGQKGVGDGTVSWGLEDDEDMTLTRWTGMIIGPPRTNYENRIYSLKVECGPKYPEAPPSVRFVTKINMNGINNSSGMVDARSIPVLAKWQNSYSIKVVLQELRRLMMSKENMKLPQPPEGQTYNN

Target	NP40-soluble protein abundance (concentration: 1mM)	NP40-soluble protein abundance (concentration: 2mM)	NP40-soluble protein abundance (concentration: 4mM)	NP40-soluble protein abundance (concentration: 6mM)	NP40-soluble protein abundance (concentration: 8mM)	NP40-soluble protein abundance (concentration: 10mM)
UniProt Q8N137|Q8N137-2|Q8N137-3|Q8N137-4|Q8N137-5	0.92 ± 0.024	1.032 ± 0.006	1.15 ± 0.056	0.983 ± 0.054	0.945 ± 0.026	0.947 ± 0.2
UniProt Q12872|Q12872-2	1.24 ± 0.083	1.33 ± 0.049	1.5 ± 0.049	1.77 ± 0.068	1.77 ± 0.066	1.93 ± 0.075
TBC1D25 (UniProt Q3MII6)	0.982 ± 0.059	1.04 ± 0.11	1.05 ± 0.16	0.962 ± 0.095	1.01 ± 0.14	1 ± 0.15
UniProt Q4G0J3|Q4G0J3-3	1.17 ± 0.046	1.22 ± 0.047	1.36 ± 0.021	1.507 ± 0.0071	1.56 ± 0.049	1.71 ± 0.018
UniProt Q08170	1.58 ± 0.12	1.68 ± 0.08	1.66 ± 0.095	1.81 ± 0.058	1.68 ± 0.052	1.64 ± 0.073
UniProt Q8IZ81|D6RBS5	1.01 ± 0.11	0.966 ± 0.089	0.958 ± 0.094	0.916 ± 0.12	0.967 ± 0.045	0.958 ± 0.057
UniProt Q13111|K7EPA1	0.987 ± 0.059	0.988 ± 0.028	0.97 ± 0.035	1.03 ± 0.031	0.977 ± 0.036	1.01 ± 0.036
BNIP1 (UniProt Q12981)	0.986 ± 0.051	0.983 ± 0.05	0.98 ± 0.07	1 ± 0.012	0.971 ± 0.049	0.932 ± 0.053
UniProt Q15397	1.28 ± 0.054	1.39 ± 0.058	1.53 ± 0.073	1.6 ± 0.13	1.7 ± 0.042	1.96 ± 0.12
UniProt Q14498|Q14498-2	1.59 ± 0.14	1.72 ± 0.12	1.84 ± 0.12	1.93 ± 0.13	1.98 ± 0.15	2.02 ± 0.2
ZNF579 (UniProt Q8NAF0)	0.954 ± 0.03	1.06 ± 0.12	0.945 ± 0.016	0.936 ± 0.073	0.901 ± 0.045	0.887 ± 0.1
C6ORF134 (UniProt Q5SQI0)	0.975 ± 0.073	0.98 ± 0.089	0.981 ± 0.064	0.999 ± 0.09	0.983 ± 0.029	0.998 ± 0.04
UniProt Q6KCM7-2|Q6KCM7-3|Q6KCM7|Q6KCM7-4|Q6KCM7-5	0.871 ± 0.048	0.884 ± 0.061	0.831 ± 0.012	0.758 ± 0.085	0.868 ± 0.039	0.894 ± 0.026
UniProt Q8NCA5|Q8NCA5-2	1.01 ± 0.056	1.14 ± 0.15	1.18 ± 0.12	1.26 ± 0.14	1.41 ± 0.14	1.64 ± 0.23
UniProt Q8NC60	0.967 ± 0.17	0.876 ± 0.13	0.889 ± 0.13	0.876 ± 0.2	0.945 ± 0.15	0.942 ± 0.14
UniProt Q8TCD5|J3KRC4	1 ± 0.021	1.02 ± 0.04	1.01 ± 0.057	0.942 ± 0.15	1.01 ± 0.11	0.954 ± 0.091
TRIM14 (UniProt Q14142)	1.08 ± 0.044	1.05 ± 0.037	1.13 ± 0.088	1.1 ± 0.083	1.17 ± 0.067	1.27 ± 0.2
UniProt Q86UT6|Q86UT6-2	1.03 ± 0.027	1.081 ± 0.0018	0.99 ± 0.06	1.01 ± 0.18	1.02 ± 0.14	1.03 ± 0.12
UniProt Q7Z5K2|Q7Z5K2-3	1.02 ± 0.011	0.995 ± 0.018	0.993 ± 0.011	1.01 ± 0.026	1.014 ± 0.0065	0.987 ± 0.029
ZC3H12A (UniProt Q5D1E8)	0.982 ± 0.088	1.05 ± 0.089	0.988 ± 0.11	1.02 ± 0.085	1.02 ± 0.084	0.943 ± 0.11

Target	NP40-soluble protein abundance (concentration: 1mM)	NP40-soluble protein abundance (concentration: 2mM)	NP40-soluble protein abundance (concentration: 4mM)	NP40-soluble protein abundance (concentration: 6mM)	NP40-soluble protein abundance (concentration: 8mM)	NP40-soluble protein abundance (concentration: 10mM)
COX17 (UniProt Q14061)	0.938 ± 0.1	0.895 ± 0.074	0.92 ± 0.1	0.963 ± 0.033	0.859 ± 0.056	0.847 ± 0.023
GRAMD4 (UniProt Q6IC98)	1.01 ± 0.02	0.998 ± 0.02	0.994 ± 0.035	1.02 ± 0.031	1.02 ± 0.025	1.01 ± 0.02
ERCC6L (UniProt Q2NKX8)	0.999 ± 0.024	0.986 ± 0.026	0.971 ± 0.024	0.999 ± 0.033	0.966 ± 0.0079	0.978 ± 0.017
UniProt Q14155-1	1 ± 0.011	0.9849 ± 0.0056	0.97 ± 0.013	1.02 ± 0.05	0.976 ± 0.024	0.962 ± 0.034
ZCCHC7 (UniProt Q8N3Z6)	1.02 ± 0.19	1.2 ± 0.026	1.34 ± 0.021	1.48 ± 0.018	1.51 ± 0.15	1.79 ± 0.044
UniProt Q8NB78	1.11 ± 0.064	1.09 ± 0.025	1.11 ± 0.08	0.998 ± 0.08	1.11 ± 0.035	1.09 ± 0.025
KIF18A (UniProt Q8NI77)	1.09 ± 0.11	0.996 ± 0.2	1.09 ± 0.035	1.06 ± 0.013	1.09 ± 0.18	1.18 ± 0.16
UniProt Q8NCU8-2	0.876 ± 0.17	0.822 ± 0.086	0.826 ± 0.14	0.769 ± 0.068	0.883 ± 0.12	0.752 ± 0.038
MDC1 (UniProt Q14676)	1.45 ± 0.11	1.57 ± 0.11	1.74 ± 0.13	1.89 ± 0.18	1.88 ± 0.13	1.99 ± 0.15
UniProt Q8N6N3|Q8N6N3-2	0.865 ± 0.1	0.81 ± 0.041	0.869 ± 0.13	0.822 ± 0.051	0.779 ± 0.12	0.817 ± 0.063
UniProt Q15906|Q15906-2	1.13 ± 0.12	1.13 ± 0.092	1.22 ± 0.12	1.27 ± 0.23	1.24 ± 0.12	1.26 ± 0.13
UniProt Q6Y7W6|Q6Y7W6-4|Q6Y7W6-5	1.05 ± 0.076	1.08 ± 0.05	1.1 ± 0.051	1.18 ± 0.068	1.12 ± 0.029	1.16 ± 0.045
UBE2V2 (UniProt Q15819)	0.932 ± 0.018	0.904 ± 0.027	0.9 ± 0.045	0.922 ± 0.032	0.885 ± 0.035	0.853 ± 0.028
PCGF5 (UniProt Q86SE9)	0.922 ± 0.16	1.01 ± 0.056	0.981 ± 0.15	0.987 ± 0.087	0.954 ± 0.11	1.07 ± 0.037
URB2 (UniProt Q14146)	1.21 ± 0.1	1.36 ± 0.15	1.61 ± 0.058	1.68 ± 0.11	2.04 ± 0.16	2.19 ± 0.46
LYPLAL1 (UniProt Q5VWZ2)	0.942 ± 0.077	0.936 ± 0.066	0.892 ± 0.048	0.879 ± 0.12	0.883 ± 0.03	0.904 ± 0.057
UniProt Q8N766|Q8N766-3	0.974 ± 0.082	0.977 ± 0.065	0.982 ± 0.056	0.878 ± 0.1	0.934 ± 0.013	0.977 ± 0.052
UniProt Q16611|Q16611-2	1.01 ± 0.036	0.985 ± 0.023	1.02 ± 0.09	1.05 ± 0.045	0.997 ± 0.077	0.993 ± 0.087
UniProt Q13795|Q13795-3	0.95 ± 0.024	0.961 ± 0.015	0.932 ± 0.025	0.962 ± 0.046	0.9416 ± 0.0073	0.945 ± 0.039
CEP135 (UniProt Q66GS9)	0.983 ± 0.041	0.966 ± 0.026	0.964 ± 0.038	0.956 ± 0.036	0.972 ± 0.029	0.989 ± 0.047

Target	NP40-soluble protein abundance (concentration: 1mM)	NP40-soluble protein abundance (concentration: 2mM)	NP40-soluble protein abundance (concentration: 4mM)	NP40-soluble protein abundance (concentration: 6mM)	NP40-soluble protein abundance (concentration: 8mM)	NP40-soluble protein abundance (concentration: 10mM)
Q5QPA5|Q9NVS2|Q9NVS2-2 (UniProt Q9NVS2)	1.07 ± 0.12	0.926 ± 0.14	0.879 ± 0.17	0.946 ± 0.39	0.887 ± 0.24	0.818 ± 0.2
UniProt Q7L590|Q7L590-2|Q5T670	1.01 ± 0.11	1.07 ± 0.059	1.13 ± 0.044	1.01 ± 0.057	1.11 ± 0.12	1.14 ± 0.12
UniProt Q7Z2T5	1.09 ± 0.05	1.16 ± 0.051	1.27 ± 0.013	1.39 ± 0.023	1.55 ± 0.018	1.69 ± 0.051
UniProt Q0VDD8-4	0.837 ± 0.098	0.884 ± 0.028	0.9026 ± 0.0016	0.9241 ± 0.0037	0.956 ± 0.13	1.06 ± 0.059
UniProt Q8NEJ9|Q8NEJ9-2	1.11 ± 0.12	1.13 ± 0.16	1.24 ± 0.064	1.29 ± 0.14	1.32 ± 0.058	1.34 ± 0.19
UniProt Q14289|Q14289-2|H0YB74	1.03 ± 0.04	1.04 ± 0.042	1.02 ± 0.04	0.981 ± 0.06	1.01 ± 0.04	1 ± 0.064
FLCN (UniProt Q8NFG4)	1.02 ± 0.056	1 ± 0.037	1.05 ± 0.066	0.988 ± 0.058	0.977 ± 0.07	0.974 ± 0.033
DCUN1D3 (UniProt Q8IWE4)	0.923 ± 0.038	0.949 ± 0.049	0.998 ± 0.035	0.92 ± 0.034	0.931 ± 0.039	0.866 ± 0.11
UniProt Q8WU79|A0A087WV97|Q8WU79-2|Q8WU79-3	0.891 ± 0.067	0.924 ± 0.024	0.869 ± 0.011	0.975 ± 0.047	0.839 ± 0.017	0.872 ± 0.032
UniProt Q8TDY2|Q8TDY2-2	1.04 ± 0.056	1.02 ± 0.044	1.03 ± 0.038	1.04 ± 0.042	1.01 ± 0.041	1.04 ± 0.038
CUL4A (UniProt Q13619)	0.99 ± 0.13	0.955 ± 0.08	0.918 ± 0.08	0.89 ± 0.098	0.963 ± 0.047	0.94 ± 0.047
THOC5 (UniProt Q13769)	1.53 ± 0.054	1.68 ± 0.11	2.01 ± 0.17	2.23 ± 0.28	2.52 ± 0.27	2.52 ± 0.29
UniProt Q86X95	0.964 ± 0.013	0.935 ± 0.061	0.9643 ± 0.008	0.949 ± 0.026	0.935 ± 0.0096	0.913 ± 0.02
AUH (UniProt Q13825)	0.96 ± 0.062	0.979 ± 0.049	0.967 ± 0.035	0.93 ± 0.082	0.96 ± 0.055	0.973 ± 0.036
NFX1 (UniProt Q12986)	1.07 ± 0.08	1.21 ± 0.042	1.34 ± 0.041	1.46 ± 0.046	1.62 ± 0.031	1.66 ± 0.11
UniProt Q13438|Q13438-7	0.953 ± 0.036	0.953 ± 0.049	0.94 ± 0.056	0.99 ± 0.069	0.939 ± 0.031	0.952 ± 0.045
UniProt Q7Z7K6|Q7Z7K6-3	1.08 ± 0.058	1.14 ± 0.19	1.33 ± 0.14	1.47 ± 0.24	1.56 ± 0.23	2.03 ± 0.28
UniProt Q16181|Q16181-2	0.891 ± 0.15	0.979 ± 0.023	0.9086 ± 0.0056	0.963 ± 0.076	0.957 ± 0.026	0.911 ± 0.046
UniProt Q86VR2	0.91 ± 0.084	0.941 ± 0.088	0.925 ± 0.11	0.869 ± 0.037	0.906 ± 0.064	0.943 ± 0.052
UniProt Q86UY6	1.39 ± 0.18	1.46 ± 0.14	1.56 ± 0.21	1.66 ± 0.26	1.69 ± 0.21	1.69 ± 0.15
